# Reference: the supplement of paper PMC8728848
# The entries come from a sample that favours the strongest signals as a whole.
# B1: EUL D1A second (Oryza sativa) (protein)
# chain: GAATACTIGGVPVHTVRVFSAAGEDYCLTVRNGTACLAPKNPRDDYQHWIKDMRHSNKIRDEEGYPAFALVNKVTGEAIKHSTGQGHPVKLVPYNPEYQDESVLWTESKDVGKGFRCIRMVNNIYLNFDAFHGDKDHGGIHDGTEIVLWKWCEGDNQRWKILPWILEQKLISEEDLNSAVDHHHHHH
# How the values were obtained:
# Assay in all cases: glycan array binding signal (z-score within array); higher = stronger binding
# Details in all cases: glycan notation: IUPAC condensed, linker removed
# Gal3S(b1-4)GlcNAc = target: Gal3S(b1-4)GlcNAc
# Method in brief: (§1)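 From the Consortium for Functional Glycomics database, 3228 arrays were curated, keeping only those whose protein sequence was available. Binding is given as a within-array Z-score averaged across arrays sharing a protein sequence and across linkers. Negative Z-scores can be read as non-binding.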
# [1] = target: Gal3S(b1-4)[Fuc(a1-3)]Glc6S
# Method in brief: as §1
# [2] = target: Gal3S(b1-4)[Fuc(a1-3)]GlcNAc
# Method in brief: as §1
# Gal6S(b1-4)GlcNAc6S = target: Gal6S(b1-4)GlcNAc6S
# Method in brief: as §1
# GalNAc(a1-3)GalNAc = target: GalNAc(a1-3)GalNAc
# Method in brief: as §1
# [3] = target: GalNAc(b1-3)Gal(a1-4)Gal(b1-4)GlcNAc(b1-3)Gal(b1-4)Glc
# Method in brief: as §1
# [4] = target: GalNAc(b1-3)Gal(a1-6)Gal(b1-4)Glc
# Method in brief: as §1
# GalNAc3S(b1-4)GlcNAc3S = target: GalNAc3S(b1-4)GlcNAc3S
# Method in brief: as §1
# Glc(a1-4)Glc = target: Glc(a1-4)Glc
# Method in brief: as §1
# [5] = target: GlcNAc(a1-4)Gal(b1-4)GlcNAc(b1-3)Gal(b1-4)[Fuc(a1-3)]GlcNAc(b1-3)Gal(b1-4)[Fuc(a1-3)]GlcNAc
# Method in brief: as §1
# [6] = target: GlcNAc(b1-3)Gal(b1-4)GlcNAc(b1-3)Gal(b1-4)GlcNAc(b1-2)Man(a1-3)[GlcNAc(b1-3)Gal(b1-4)GlcNAc(b1-3)Gal(b1-4)GlcNAc(b1-2)Man(a1-6)]Man(b1-4)GlcNAc(b1-4)GlcNAc
# Method in brief: as §1
# [7] = target: GlcNAc(b1-3)Gal(b1-4)GlcNAc(b1-3)Gal(b1-4)GlcNAc(b1-3)Gal(b1-4)GlcNAc(b1-2)Man(a1-3)[GlcNAc(b1-3)Gal(b1-4)GlcNAc(b1-3)Gal(b1-4)GlcNAc(b1-3)Gal(b1-4)GlcNAc(b1-2)Man(a1-6)]Man(b1-4)GlcNAc(b1-4)GlcNAc
# Method in brief: as §1
# [8] = target: GlcNAc(b1-4)[GlcNAc(b1-6)]GalNAc
# Method in brief: as §1
# Kdn(a2-6)Gal(b1-4)GlcNAc = target: Kdn(a2-6)Gal(b1-4)GlcNAc
# Method in brief: as §1
# [9] = target: Man(a1-2)Man(a1-3)[Man(a1-2)Man(a1-6)]Man(a1-6)[Man(a1-2)Man(a1-2)Man(a1-3)]Man
# Method in brief: as §1
# [10] = target: Man(a1-2)Man(a1-3)[Man(a1-2)Man(a1-6)]Man(a1-6)[Man(a1-2)Man(a1-2)Man(a1-3)]Man(b1-4)GlcNAc(b1-4)GlcNAc
# Method in brief: as §1
# [11] = target: Man(a1-2)Man(a1-6)[Man(a1-3)]Man(a1-6)[Man(a1-2)Man(a1-2)Man(a1-3)]Man
# Method in brief: as §1
# [12] = target: Neu5Ac(a2-3)Gal(b1-3)GlcNAc(b1-2)Man
# Method in brief: as §1
# [13] = target: Neu5Ac(a2-3)Gal(b1-3)GlcNAc(b1-6)GalNAc
# Method in brief: as §1
# [14] = target: Neu5Ac(a2-3)Gal(b1-3)[Fuc(a1-4)]GlcNAc
# Method in brief: as §1
# [15] = target: Neu5Ac(a2-3)Gal(b1-3)[GlcNAc(b1-6)]GalNAc
# Method in brief: as §1
# [16] = target: Neu5Ac(a2-3)Gal(b1-3)[Neu5Ac(a2-6)]GlcNAc(b1-3)[Fuc(a1-3)[Gal(b1-4)]GlcNAc(b1-6)]Gal(b1-4)Glc
# Method in brief: as §1
# [17] = target: Neu5Ac(a2-3)Gal(b1-4)GlcNAc(b1-3)Gal(b1-4)GlcNAc(b1-3)Gal(b1-4)GlcNAc(b1-2)Man(a1-3)[Neu5Ac(a2-3)Gal(b1-4)GlcNAc(b1-3)Gal(b1-4)GlcNAc(b1-3)Gal(b1-4)GlcNAc(b1-2)Man(a1-6)]GalNAc
# Method in brief: as §1
# [18] = target: Neu5Ac(a2-3)Gal(b1-4)[Fuc(a1-3)]GlcNAc(b1-3)Gal(b1-4)[Fuc(a1-3)]GlcNAc(b1-3)Gal(b1-4)[Fuc(a1-3)]GlcNAc
# Method in brief: as §1
# [19] = target: Neu5Ac(a2-3)Gal(b1-4)[Fuc(a1-3)]GlcNAc(b1-3)GalNAc
# Method in brief: as §1
# Neu5Ac(a2-6)Gal(b1-4)Glc = target: Neu5Ac(a2-6)Gal(b1-4)Glc
# Method in brief: as §1
# [20] = target: Neu5Ac(a2-6)Gal(b1-4)GlcNAc(b1-2)Man(a1-3)[Man(a1-6)]Man(b1-4)GlcNAc(b1-4)GlcNAc
# Method in brief: as §1
# [21] = target: Neu5Ac(a2-6)Gal(b1-4)GlcNAc(b1-3)Gal(b1-4)GlcNAc
# Method in brief: as §1
# [22] = target: Neu5Ac(a2-6)Gal(b1-4)GlcNAc(b1-3)Gal(b1-4)GlcNAc(b1-3)Gal(b1-4)GlcNAc
# Method in brief: as §1
# [23] = target: Neu5Ac(a2-6)Gal(b1-4)GlcNAc(b1-3)[Neu5Ac(a2-6)Gal(b1-4)GlcNAc(b1-6)]GalNAc
# Method in brief: as §1
# [24] = target: Neu5Ac(a2-6)Gal(b1-4)GlcNAc(b1-6)[Gal(b1-3)GlcNAc(b1-3)]Gal(b1-4)Glc
# Method in brief: as §1
# [25] = target: Neu5Ac(a2-6)GlcNAc(b1-4)GlcNAc
# Method in brief: as §1
# [26] = target: Neu5Ac(a2-8)Neu5Ac(a2-3)[GalNAc(b1-4)]Gal(b1-4)Glc
# Method in brief: as §1
# Neu5Gc(a2-3)Gal(b1-4)Glc = target: Neu5Gc(a2-3)Gal(b1-4)Glc
# Method in brief: as §1
binder,measurement,setting,value
B1,glycan array binding signal (z-score),Gal3S(b1-4)GlcNAc,0.255
same,glycan array binding signal (z-score),[1],2.74
same,glycan array binding signal (z-score),[2],2.4
same,glycan array binding signal (z-score),Gal6S(b1-4)GlcNAc6S,0.99
same,glycan array binding signal (z-score),GalNAc(a1-3)GalNAc,-0.302
same,glycan array binding signal (z-score),[3],-0.809
same,glycan array binding signal (z-score),[4],-0.495
same,glycan array binding signal (z-score),GalNAc3S(b1-4)GlcNAc3S,-0.9
same,glycan array binding signal (z-score),Glc(a1-4)Glc,0.317
same,glycan array binding signal (z-score),[5],2.44
same,glycan array binding signal (z-score),[6],0.61
same,glycan array binding signal (z-score),[7],0.539
same,glycan array binding signal (z-score),[8],-0.443
same,glycan array binding signal (z-score),Kdn(a2-6)Gal(b1-4)GlcNAc,-1.38
same,glycan array binding signal (z-score),[9],-0.985
same,glycan array binding signal (z-score),[10],1.93
same,glycan array binding signal (z-score),[11],0.706
same,glycan array binding signal (z-score),[12],3.06
same,glycan array binding signal (z-score),[13],-0.587
same,glycan array binding signal (z-score),[14],0.596
same,glycan array binding signal (z-score),[15],0.412
same,glycan array binding signal (z-score),[16],1.26
same,glycan array binding signal (z-score),[17],3.53
same,glycan array binding signal (z-score),[18],-0.112
same,glycan array binding signal (z-score),[19],2.61
same,glycan array binding signal (z-score),Neu5Ac(a2-6)Gal(b1-4)Glc,0.113
same,glycan array binding signal (z-score),[20],0.117
same,glycan array binding signal (z-score),[21],0.827
same,glycan array binding signal (z-score),[22],-2.05
same,glycan array binding signal (z-score),[23],2.81
same,glycan array binding signal (z-score),[24],0.242
same,glycan array binding signal (z-score),[25],-0.238
same,glycan array binding signal (z-score),[26],0.083
same,glycan array binding signal (z-score),Neu5Gc(a2-3)Gal(b1-4)Glc,0.509
